± gives the standard deviation of the averaged measurements. Over roughly 25,000 sequences, “ln(normalized median fluorescence intensity)” has its median near 8.9; the highest 2% begin near 10. This excerpt belongs to a sample that is enriched for the highest values.
test system: PfAP2-LT AP2 domain (GST-tagged); assay: gcPBM binding intensity (ln(normalized median fluorescence intensity)); higher = stronger DNA binding
Method in brief: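 Alexa488 anti-GST antibody, scanned at 488 nm, detected GST-tagged P. falciparum DNA-binding domains that had been expressed in E. coli and incubated for 1 h on an Agilent 4 × 180k array. The array carried primer-extended double-stranded 36-bp intergenic genomic probes and negative controls. Binding intensity is the highest Masliner-normalised natural-log median intensity across replicate spots of either orientation of each probe.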

Sequence	gcPBM binding intensity (ln)
TGAATAAATCAAAGCACACATACACCCACATATATA [CACACA_site286]	9.47 ± 0.24
AATTTGAAATATGTGGTGCAGTTATATAATATGTTT [GTGCAC_site9885]	8.87 ± 0.41
AAAAAGAAAAAACGAAGTACAATTATAAGATTATAT [XGTACX_site410]	8.86 ± 0.47
AACTTTTAGAAGAACACACACATATAGATTATGACC [CACACA_site6256]	9.24 ± 0.33
TAATAAATAAGACACACACACATATATATATATTAT [CACACA_site1389]	9.8 ± 0.2
GTGGTTGTAATGGTGGTGCATATTGTATATTATGTT	9.515 ± 0.078
TTTTGCAAATATTACTGTACACAATCTCATATAATT [XGTACX_site2584]	8.81 ± 0.35
TTATAATATATATGTGGTACTTATTTATTTATTTAT [XGTACX_site7572]	8.72 ± 0.49
AAAAAAAAAAAAGAACGTACAAATTAATTTATAGAA [XGTACX_site5584]	8.73 ± 0.57
AAAACAAACCCATTTACACACATAAATAAATCAATT [CACACA_site6126]	9.38 ± 0.3
TTGAAATATACGTAAGTAAATTTCATTTGGTTGTGT [XGTACX_negctrl_site600]	8.77 ± 0.47
CATACATACATACATACACACATACAGATATATATA [CACACA_site4890]	9.4 ± 0.38
AATATATAAACATATACACACAAAAACATATATATA [CACACA_site4855]	9.21 ± 0.33
TAAACAGACATATAAACACACATATAAACCGACATA [CACACA_site2478]	9.4 ± 0.48
AAGATAATTACGCACACACACACACGCCCACAACTA [CACACA_site7255]	10.4 ± 0.12
AACAAAAAAACAAACACACACACACCCATATATATA [CACACA_site3652]	10.03 ± 0.042
AGAGAGAGAAATACAAGTACATGTGAAACCAATCTA [XGTACX_site2767]	9.04 ± 0.46
ATTCATTCATATGTTACACACACACCCACCCATAAA [CACACA_site9066]	9.71 ± 0.23
ACCAAATCATATATAGCACACAAATTCTTTATTATT [CACACA_site8911]	8.94 ± 0.38
AAAAGGAATTATAGGAAATAAATATATACAAATATA [TGCATGCA_negctrl_site528]	8.69 ± 0.58
GAATAAATTGTATTGTGTACATATAAAAGCATCTAA [XGTACX_site8271]	8.8 ± 0.4
TCATTCATATGTTACACACACACACCCACATAAAAA [CACACA_site3245]	9.8 ± 0.23
ATAAAAAAAAGACACACACACATATATATATATATA [CACACA_site3073]	10.2 ± 0.18

Sequence	gcPBM binding intensity (ln)
CAGTGCCAAATTAGCACACACATATATACATGAATT [CACACA_site2814]	9.3 ± 0.38
TTTGCTTCGATATATTCACACATTTTTTTTCTTATT [CACACA_site4499]	8.91 ± 0.46
CAATCAAAGAAACACACACACACCTAAACATAAAAG [CACACA_site2756]	10.2 ± 0.33
ATGTAATATTTACAACGTACAAATTATAAACATATT [XGTACX_site603]	8.88 ± 0.35
ACAATTTATATTATATGTACTTAAAAAGTTCGTAAA [XGTACX_site6421]	8.47 ± 0.27
TTTTTTTTTTTTTTTTTTTTTTTCTTTATTTTTTTT [CACACA_negctrl_site703]	8.16 ± 0.43
AAAAAAAAAAAAAATACACACACACCGATATATATA [CACACA_site8142]	9.775 ± 0.092
AAACTTGTAAGAAACACACACACACGCATATAAATA [CACACA_site6518]	9.98 ± 0.099
TTAACAAAGAAACACACACACACACCCAAAAAAAAA [CACACA_site516]	10.2 ± 0.11
ATCATAATTTATTATACACACAATACGTGACCTATT [CACACA_site6977]	9.24 ± 0.47
AAAAAAAAAAAACACACACACACACTAATACATACA [CACACA_site8135]	10.1 ± 0.12
TACATATACAGACACACACACACACCCCCACAAAAA [CACACA_site495]	10.45 ± 0.099
AAAATTATATGTAATTGTACGGAATTATATACGCAA [XGTACX_site2048]	8.72 ± 0.41
AAAAAAAAAAAAAACACACACACAAAATAAACAAAC [CACACA_site2720]	9.66 ± 0.44
ACCCATATAATATATACACACATATATATATATATA [CACACA_site4731]	9.855 ± 0.035
AAATCGTGCACGGACACATGCAGTAGCCGAGAATTA [TGCATGCA_site733]	9.12 ± 0.38
AACATATATAAATACACACACATATATATATGAAAT [CACACA_site4312]	9.51 ± 0.26
AAAACAGACAAACACACACACACATATATATATATA [CACACA_site3393]	10.37 ± 0.071
AAAATATGTAGCTACACACACATAAACAAAATAACA [CACACA_site1007]	9.41 ± 0.3
AAGACACAAAAACACACACACATACATACATACATA [CACACA_site454]	9.99 ± 0.31
AATAATAAACACAATCAAATAAAATATGAAATATAA [GTGCAC_negctrl_site307]	8.84 ± 0.49
ATGTTCTTTAAAACCACACACCCCCCAACCCCCCTC [CACACA_site2373]	10.1 ± 0.13
AACATAAGTAAGAATACATGCGGAAATTATATAGAA [TGCATGCA_site112]	9.03 ± 0.38

Sequence	gcPBM binding intensity (ln)
TATTCCCCCCAACACACACACACACCGACATACCAC [CACACA_site8723]	10.8 ± 0.26
ATATATATATAAATATGTACATATATACATATATAC [XGTACX_site2374]	8.89 ± 0.23
AAAACAAACAGACACACACACATATTTATATTTATA [CACACA_site7681]	9.79 ± 0.4
ATACACACATATATGTGTACATATACATATATATAT [XGTACX_site6744]	9.88 ± 0.32
TATAAATACAGATACACACACACACCGATATATATA [CACACA_site5271]	9.94 ± 0.18
ATATAACTTTTAAAAGCATGCAAATATTTACTCAAT [TGCATGCA_site396]	8.78 ± 0.45
GTTGCCATCATTTGGCGTACAGTCAAAACCAAATCT [XGTACX_site1398]	8.56 ± 0.37
CATATAAAAATGTGCACACACACACCGATATATATT [CACACA_site4940]	9.95 ± 0.17
AAATTATGTGCCAATACACACACACCGATATATATA [CACACA_site8050]	9.92 ± 0.21
TATATATATAAACACACACACATATATATATATATA [CACACA_site4584]	9.94 ± 0.14
ATAATGAAAAGGAACATACACACCCCATATAAATAT [CACACA_site3442]	9.61 ± 0.12
AGTATACAGATATATACACACATATATATATATATA [CACACA_site4323]	9.935 ± 0.021
TAAAATGTACAGGACGCACACACATATATATATATA [CACACA_site3673]	9.92 ± 0.42
ACCATGAAAATATTATGTACATATGTATTATATATA [XGTACX_site408]	8.87 ± 0.33
AACAGACATAGAAACACACATACATACATACATACA [CACACA_site2479]	9.53 ± 0.65
AATATAAGGATATATACACACATAAATACATACATA [CACACA_site7859]	9.25 ± 0.45
TATGCTACATTATATGTACACACATATACATATATA [CACACA_site8199]	9.11 ± 0.42
AACAACTATTAATTTACACACATGTATTTATTTTAC [CACACA_site5683]	9.3 ± 0.4
ATTTTTTTTGTTTATTCTTATGTGGTTATTAAATTA [CACACA_negctrl_site1000]	8.72 ± 0.52
CTGTTTAAAATATAAACACACATTGTTTGCTTTAGA [CACACA_site1301]	8.71 ± 0.4
ATATAATATATATATAAACACACAAAAAAAATTATA [CACACA_site8434]	8.97 ± 0.45
ATACTAAAGAAACACACACACATATATATATAGAAT [CACACA_site100]	9.94 ± 0.28
CATACAGATGGACACACACACACACCCACAGACAAA [CACACA_site4431]	9.93 ± 0.36

Sequence	gcPBM binding intensity (ln)
ATGTAATGAAACATTGCACACATATAATAATATAAT [CACACA_site8402]	9.31 ± 0.35
ATAATTAACAAATACACACACACACGCCCACAAAAA [CACACA_site6389]	10 ± 0.11
TGTCTTATTTATATTACACACTATATGAAAAAATAT [CACACA_site6807]	8.6 ± 0.38
AGAATAAAAAGGAACACACACACACCCATATATATA [CACACA_site3590]	10.1 ± 0.5
CATAAATTAAAACACACACACACAAAAAAAAAAAAA [CACACA_site2262]	9.84 ± 0.33
CATATATATAAATACACACACACACCCCTTATAATT [CACACA_site4064]	10.2 ± 0.15
AGGGAATAATATTAATGTACATATATGAACTTGTTT [XGTACX_site6089]	8.93 ± 0.43
CACAGATATATACATACACACATATATACACATATA [CACACA_site6323]	9.39 ± 0.32
TAAAATATAGAAAATTTTATTAAATATAAAAAAATA [CACACA_negctrl_site1441]	8.28 ± 0.47
AGTAAAAGAAAGCACACACACATGTATTTATGTATG [CACACA_site5998]	9.71 ± 0.42
AAATAAATAAATAAATAAACAAATATGTATAAATGG [XGTACX_negctrl_site153]	8.85 ± 0.51
TTATTATTATGATTATTATGATGATTATACAACTGT [TGCATGCA_negctrl_site241]	8.85 ± 0.35
AAATAAAACAAACACACACACACATACACAAAAAAA [CACACA_site3849]	10.12 ± 0.035
AAAAAAAACAGACACACACACATAAATATAAATAAA [CACACA_site6214]	9.74 ± 0.31
GATATGATTAACTTATGTTATTCTTGATGATTACGT [CACACA_negctrl_site354]	8.86 ± 0.38
ATATATATATAATTATATAAAATATATCATATGTTA [XGTACX_negctrl_site47]	8.53 ± 0.42
TTACAAAAAAATAATTGTACATACAATTTCTGTTAT [XGTACX_site877]	8.71 ± 0.45
GTTACACAAACAAACACACACACACGCACGCACAAA [CACACA_site7191]	10 ± 0.2
TTTTTTTTTTTTTTTTGTACACATAATATGAATAAT [XGTACX_site2661]	8.57 ± 0.32
TTTATTTCCTTTTTGTGTACATATATATGTAATTCA [XGTACX_site1718]	8.78 ± 0.53
TACACCCACCCACATACACACACATACACATATATA [CACACA_site8503]	10.1 ± 0.21
ATCAGATATATATATTGTACATTTATATATAAATCA [XGTACX_site1960]	8.62 ± 0.46
AAAATTTATAGTATGGTGCATAAAAATATATATATA	8.82 ± 0.46

Source: the supplement of paper PMC11417369
